Assay results: PubChem BioAssay (Tox21)
Records with an inconclusive call do not appear. Calls of active or inactive are those of the source. Unless noted, calls come from the whole dose curve; as a rule, active = well fitted curve in the direction sought with a large enough effect in the repeat runs; inconclusive = weak or mixed curves; inactive = no such curve, though single readings can be large; an effect the other way counts as inactive or inconclusive.

Assays:
[1] = biological target: Progesterone receptor (Homo sapiens) (UniProt P06401); experiment: qHTS assay to identify small molecule agonists of the progesterone receptor (PR) signaling pathway (AID 1346784; calls by dose curve; note: nearly all actives have a fitted effect of over 30% in size)
Method in brief: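 Agonist mode, quantitative HTS format in a HEK 293T line expressing a UAS-controlled beta-lactamase reporter; 16 hr compound exposure at 37C in 2% charcoal-stripped FBS, then LiveBLAzer B/G FRET fluorescence.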

[2] = biological target: Progesterone receptor (Homo sapiens) (UniProt P06401); experiment: qHTS assay to identify small molecule antagonists of the progesterone receptor (PR) signaling pathway (AID 1346795; active = well fitted inhibition curve with a large enough effect in the signal ratio in the repeat runs, not every such curve was filed as active; the % refers to the signal ratio; note: potency is the fitted concentration of half-maximal effect)
Method in brief: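 HEK293T PR-UAS-bla reporter cells in charcoal-stripped serum (2%) received compound after a 6 hr settling period, followed by R5020 agonist at 1 nM final; 16 hr incubation preceded the FRET substrate step and fluorescence measurement.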

[3] = qHTS assay to identify small molecule antagonists of the progesterone receptor (PR) signaling pathway - cell viability counter screen (AID 1346798); note: series mostly up to about 92 µM; nearly all actives have a fitted effect of over 50% in size
Method in brief: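 Same-well multiplex: after 16 hr at 37C with compound and R5020 stimulation, HEK293T cells carrying a UAS-bla reporter received LiveBLAzer substrate (2 hr RT), then CellTiter-Glo (30 min RT) for luminescent viability.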

[4] = qHTS assay to identify small molecule agonists of the TGF-beta/Smad signaling pathway - cell viability counter screen (AID 1346829); note: top concentration of the series differs between compounds; nearly all actives have a fitted effect of over 45% in size
Method in brief: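 Compound-treated SBE-bla HEK 293T cells (5 hr, 37 C) were assessed for viability with CellTiter-Glo in parallel with the reporter read.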

[5] = biological target: Thyrotropin-releasing hormone receptor (Homo sapiens) (UniProt P34981); experiment: qHTS assay to identify small molecule antagonists of the thyrotropin-releasing hormone receptor (TRHR) signaling pathway (AID 1346877; active = well fitted inhibition curve with a large enough effect in the repeat runs, not every such curve was filed as active; note: series mostly up to about 51 µM)
Method in brief: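 Antagonist mode: after a 5 min room-temperature compound exposure, cells were stimulated with 1 nM (final) TRH. Dye-loaded TRHR-HEK293 cells were used, and calcium-dependent fluorescence was followed for 3 min, with 15-point titrations run in triplicate.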

[6] = biological target: Thyrotropin-releasing hormone receptor (Homo sapiens) (UniProt P34981); experiment: qHTS assay to identify small molecule agonists of the thyrotropin-releasing hormone receptor (TRHR) signaling pathway (AID 1346891; calls by dose curve;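 note: HEK293 cells expressing TRHR with calcium dye readout; series mostly up to about 58 µM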)
Method in brief: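 Agonist-mode calcium mobilisation screen: TRHR-transfected HEK293 cells cultured overnight (18 h), dye-loaded for 2 h at 37 °C, exposed to compounds, and monitored by fluorescence for 3 min.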

[7] = Human pregnane X receptor (PXR) small molecule agonists, qHTS cell viability counter screen (AID 1346977); note: nearly all actives have a fitted effect of over 50% in size; note: potency is the fitted concentration of half-maximal effect
Method in brief: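 Measures live-cell protease fluorescence (CellTiter-Fluor) in PXR-Luc HepG2 cells treated 24hr with compounds at 37C. Cells had 5hr to attach before pin transfer of DMSO solutions.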

[8] = Caspase-3/7 induction in HepG2 cells by small molecules, qHTS assay (AID 1346978); note: nearly all actives have a fitted effect of over 15% in size
Method in brief: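 Wild-type HepG2 cells (2,000/well) were settled 5 h at 37 C, 5% CO2, then exposed to compounds in DMSO for 17 h. Caspase-3/7 activity was read by luminescence 30 min after adding Caspase-Glo 3/7 reagent at room temperature.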

[9] = Caspase-3/7 induction in CHO-K1 cells by small molecules, qHTS cell viability counter screen (AID 1346979); note: nearly all actives have a fitted effect of over 35% in size; note: potency is the fitted concentration of half-maximal effect
Method in brief: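 In the same wells as the caspase read, viability of compound-treated wild-type CHO-K1 cells was assessed using CellTiter-Fluor, added after 16hr at 37C and measured by fluorescence following 1hr further incubation.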

[10] = Caspase-3/7 induction in CHO-K1 cells by small molecules, qHTS assay (AID 1346980); note: nearly all actives have a fitted effect of over 15% in size
Method in brief: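 Wild-type cells were seeded at 1,500 per well and settled 5 hr at 37 C, 5% CO2, then exposed to DMSO-dissolved compounds for 17 hr. Caspase-Glo 3/7 reagent was added, and luminescence was read after 30min at room temperature.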

[11] = Caspase-3/7 induction in HepG2 cells by small molecules, qHTS cell viability counter screen (AID 1346981); note: nearly all actives have a fitted effect of over 30% in size; note: potency is the fitted concentration of half-maximal effect; for activity change, negative = cytotoxicity: series mostly up to about 92 µM
Method in brief: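 CellTiter-Fluor fluorescence measured viability in the same wells used for Caspase-Glo 3/7. HepG2 (wild type) at 2,000 cells/well were pre-incubated 5 hr, dosed, and given reagent at 16 hr, with 1 hr further at 37C.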

[12] = biological target: Nuclear receptor subfamily 1 group I member 2 (Homo sapiens) (UniProt O75469); experiment: Human pregnane X receptor (PXR) small molecule agonists, qHTS assay (AID 1346982); note: nearly all actives have a fitted effect of over 35% in size; note: potency is the fitted concentration of half-maximal effect
Method in brief: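 Agonist mode: luminescence from ONE-Glo after 24 h compound exposure at 37C in HepG2 cells carrying hPXR-responsive CYP3A4 luciferase, plated in charcoal-stripped serum medium 5 h beforehand.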

[13] = biological target: Cytochrome P450 2D6 (Homo sapiens) (UniProt P10635); experiment: Cytochrome P450 Family 2 Subfamily D Member 6 (CYP2D6) small molecule antagonists: luciferase reporter qHTS assay (AID 1671196); note: nearly all actives have a fitted effect of over 50% in size; note: potency is the fitted concentration of half-maximal effect; for activity change, negative = inhibition: series mostly up to about 120 µM
Method in brief: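 CYP2D6 activity was followed as luminescence from its luciferin product after a 1 h NADPH-driven reaction at room temperature. Enzyme-substrate mix and compound were pre-incubated for 10 min, and the signal was read 20 min after adding detection reagent.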

[14] = biological target: Cytochrome P450 2C19 (Homo sapiens) (UniProt P33261); experiment: Cytochrome P450 Family 2 Subfamily C Member 19 (CYP2C19) small molecule antagonists: luciferase reporter qHTS assay (AID 1671197); note: nearly all actives have a fitted effect of over 65% in size; note: potency is the fitted concentration of half-maximal effect; for activity change, negative = inhibition: series mostly up to about 120 µM
Method in brief: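 P450-Glo CYP2C19 screening system; proluciferin substrate; DMSO compound stocks; 10 min RT preincubation; NADPH regeneration, 1 h at 37C; luciferin detection reagent, 20 min RT; luminescence as RLU.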

[15] = qHTS assay to identify small molecule agonists of the progesterone receptor (PR) signaling pathway - cell viability counter screen (AID 1346799; calls by dose curve; note: nearly all actives have a fitted effect of over 45% in size; note: potency is the fitted concentration of half-maximal effect)
Method in brief: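 Counter screen for cytotoxicity: compound-treated PR-UAS-bla HEK293T cells (16 hr, 37C, 5% CO2) were assayed with CellTiter-Glo, luminescence measured after 30 min at room temperature.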

[16] = qHTS assay to identify small molecule antagonists of the TGF-beta/Smad signaling pathway - cell viability counter screen (AID 1346824); note: nearly all actives have a fitted effect of over 50% in size
Method in brief: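 SBE-bla HEK 293T cells were plated overnight at 37 C, then given compounds in DMSO plus TGF-beta1 (added as 0.25 ng/mL solution) for 5 hr. After the bla read, CellTiter-Glo was added to the same wells and luminescence read after 30 min at room temperature.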

[17] = qHTS assay to identify small molecule agonists of the TGF-beta/Smad signaling pathway (AID 1346859; active = well fitted activation curve with a large enough effect in the signal ratio in the repeat runs, not every such curve was filed as active; the % refers to the signal ratio; note: series mostly up to about 77 µM)
Method in brief: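 Smad-responsive beta-lactamase reporter cells (HEK 293T) received compounds from DMSO stocks after overnight attachment, were incubated 5 hr, then treated 2 hr with FRET substrate before dual-emission fluorescence measurement (405 nm excitation).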

[18] = biological target: Nuclear receptor subfamily 1 group I member 2 (Rattus norvegicus) (UniProt Q9R1A7); experiment: Rat pregnane X receptor (rPXR) activation by small molecules, qHTS assay (AID 1346983); conditions: rPXR luciferase reporter cells, One-Glo luminescence, 24 h; max activation: stronger effect = higher value; note: nearly all actives have a fitted effect of over 20% in size
Method in brief: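 Cell-based rPXR luciferase reporter assay, 2,000 cells per well, rested 5hr at 37 C before compound addition in DMSO, then 24 hr at 37 C. One-Glo reagent was added and luminescence read after 30 min at room temperature.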

[19] = biological target: Nuclear receptor subfamily 1 group I member 2 (Homo sapiens) (UniProt O75469); experiment: CYP3A4 induction through human pregnane X receptor (PXR) by small molecules, qHTS assay (AID 1346984); note: nearly all actives have a fitted effect of over 40% in size; note: potency is the fitted concentration of half-maximal effect
Method in brief: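 Read-out is luminescence after One-Glo addition, following a 3 hr, 37C incubation with Luciferin-IPA CYP3A4 substrate (3uM final). Before that, compounds were on DPX-2 cells (HepG2 co-transfected with PXR element plus CYP3A4-promoter luciferase) for 24 hr at 37C.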
% is set by controls: 0 for no effect and ±100 for the full control effect.

Cytochrome P450 2D6 (Homo sapiens), sequence (P10635 whole entry, looked up): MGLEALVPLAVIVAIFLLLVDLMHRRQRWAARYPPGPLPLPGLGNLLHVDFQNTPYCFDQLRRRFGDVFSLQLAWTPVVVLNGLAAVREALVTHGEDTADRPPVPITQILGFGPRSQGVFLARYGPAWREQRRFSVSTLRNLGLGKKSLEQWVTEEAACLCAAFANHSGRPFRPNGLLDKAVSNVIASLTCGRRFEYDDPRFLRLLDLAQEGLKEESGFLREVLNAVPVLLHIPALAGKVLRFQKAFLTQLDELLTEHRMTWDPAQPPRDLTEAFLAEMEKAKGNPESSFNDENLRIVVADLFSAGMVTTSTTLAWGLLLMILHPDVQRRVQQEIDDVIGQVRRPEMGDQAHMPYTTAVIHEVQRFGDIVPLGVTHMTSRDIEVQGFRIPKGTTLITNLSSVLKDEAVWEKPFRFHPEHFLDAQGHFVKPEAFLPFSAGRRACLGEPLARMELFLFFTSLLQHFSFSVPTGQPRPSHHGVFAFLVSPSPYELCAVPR
Nuclear receptor subfamily 1 group I member 2 (Rattus norvegicus), sequence (Q9R1A7 whole entry, looked up): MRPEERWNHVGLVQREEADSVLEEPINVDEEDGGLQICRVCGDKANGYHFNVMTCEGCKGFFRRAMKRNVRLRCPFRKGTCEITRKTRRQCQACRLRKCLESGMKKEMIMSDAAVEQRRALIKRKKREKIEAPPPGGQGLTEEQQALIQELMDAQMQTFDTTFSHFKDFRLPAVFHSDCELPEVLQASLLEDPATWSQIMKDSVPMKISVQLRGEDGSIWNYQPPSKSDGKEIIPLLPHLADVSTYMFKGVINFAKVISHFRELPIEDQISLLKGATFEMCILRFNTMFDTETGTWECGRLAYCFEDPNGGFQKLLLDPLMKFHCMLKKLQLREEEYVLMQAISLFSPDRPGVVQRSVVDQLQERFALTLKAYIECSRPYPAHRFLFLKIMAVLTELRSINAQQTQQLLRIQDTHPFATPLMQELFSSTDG
Nuclear receptor subfamily 1 group I member 2 (Homo sapiens), sequence (O75469 whole entry, looked up): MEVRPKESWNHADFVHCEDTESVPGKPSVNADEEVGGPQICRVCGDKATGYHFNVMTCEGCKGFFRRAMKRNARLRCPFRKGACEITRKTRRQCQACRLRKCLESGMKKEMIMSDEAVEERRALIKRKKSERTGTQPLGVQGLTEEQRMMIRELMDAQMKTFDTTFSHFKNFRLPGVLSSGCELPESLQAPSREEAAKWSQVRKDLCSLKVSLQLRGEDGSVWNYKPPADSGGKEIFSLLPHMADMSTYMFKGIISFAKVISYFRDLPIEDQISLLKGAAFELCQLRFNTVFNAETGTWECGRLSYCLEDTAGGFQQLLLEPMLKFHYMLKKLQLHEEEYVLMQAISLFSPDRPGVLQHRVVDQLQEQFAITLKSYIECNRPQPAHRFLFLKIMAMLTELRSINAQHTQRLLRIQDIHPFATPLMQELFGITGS
Cytochrome P450 2C19 (Homo sapiens), sequence (P33261 whole entry, looked up): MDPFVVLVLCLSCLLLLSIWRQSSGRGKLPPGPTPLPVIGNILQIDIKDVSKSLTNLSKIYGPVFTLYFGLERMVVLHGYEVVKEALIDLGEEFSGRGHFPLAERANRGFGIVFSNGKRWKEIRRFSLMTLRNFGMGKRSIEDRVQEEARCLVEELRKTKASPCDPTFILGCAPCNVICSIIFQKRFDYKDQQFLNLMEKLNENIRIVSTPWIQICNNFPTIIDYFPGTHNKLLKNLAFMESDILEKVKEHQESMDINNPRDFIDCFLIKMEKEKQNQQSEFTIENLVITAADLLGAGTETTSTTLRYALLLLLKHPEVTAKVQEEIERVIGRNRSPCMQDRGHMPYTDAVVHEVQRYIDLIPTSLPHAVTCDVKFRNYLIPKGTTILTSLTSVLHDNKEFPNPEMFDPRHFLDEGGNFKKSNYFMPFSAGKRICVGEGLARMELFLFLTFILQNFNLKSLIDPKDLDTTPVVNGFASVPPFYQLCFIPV
Progesterone receptor (Homo sapiens), sequence (P06401 whole entry, looked up): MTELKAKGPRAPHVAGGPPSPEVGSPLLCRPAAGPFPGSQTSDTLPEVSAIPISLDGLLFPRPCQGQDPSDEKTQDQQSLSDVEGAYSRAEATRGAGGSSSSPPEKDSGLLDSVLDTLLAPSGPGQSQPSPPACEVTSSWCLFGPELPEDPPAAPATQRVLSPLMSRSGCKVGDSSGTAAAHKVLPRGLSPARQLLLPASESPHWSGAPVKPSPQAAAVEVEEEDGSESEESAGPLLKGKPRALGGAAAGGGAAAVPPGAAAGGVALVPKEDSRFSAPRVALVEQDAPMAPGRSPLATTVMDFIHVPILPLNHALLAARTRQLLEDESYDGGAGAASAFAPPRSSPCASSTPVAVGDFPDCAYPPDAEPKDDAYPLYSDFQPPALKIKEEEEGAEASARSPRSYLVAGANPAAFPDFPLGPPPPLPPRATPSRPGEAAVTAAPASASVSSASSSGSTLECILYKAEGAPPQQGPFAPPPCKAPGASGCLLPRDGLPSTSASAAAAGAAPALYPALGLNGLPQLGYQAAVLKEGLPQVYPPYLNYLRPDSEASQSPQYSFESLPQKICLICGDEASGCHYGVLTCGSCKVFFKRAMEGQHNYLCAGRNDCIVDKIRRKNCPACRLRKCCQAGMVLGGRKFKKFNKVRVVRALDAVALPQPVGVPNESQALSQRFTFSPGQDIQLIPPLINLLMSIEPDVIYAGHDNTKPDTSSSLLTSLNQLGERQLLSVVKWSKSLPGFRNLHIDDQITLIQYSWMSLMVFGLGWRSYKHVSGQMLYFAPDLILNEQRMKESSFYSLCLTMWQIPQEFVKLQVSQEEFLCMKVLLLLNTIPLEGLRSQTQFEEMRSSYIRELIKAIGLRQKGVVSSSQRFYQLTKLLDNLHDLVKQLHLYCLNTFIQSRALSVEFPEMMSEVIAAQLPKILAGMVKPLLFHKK
Thyrotropin-releasing hormone receptor (Homo sapiens), sequence (P34981 whole entry, looked up): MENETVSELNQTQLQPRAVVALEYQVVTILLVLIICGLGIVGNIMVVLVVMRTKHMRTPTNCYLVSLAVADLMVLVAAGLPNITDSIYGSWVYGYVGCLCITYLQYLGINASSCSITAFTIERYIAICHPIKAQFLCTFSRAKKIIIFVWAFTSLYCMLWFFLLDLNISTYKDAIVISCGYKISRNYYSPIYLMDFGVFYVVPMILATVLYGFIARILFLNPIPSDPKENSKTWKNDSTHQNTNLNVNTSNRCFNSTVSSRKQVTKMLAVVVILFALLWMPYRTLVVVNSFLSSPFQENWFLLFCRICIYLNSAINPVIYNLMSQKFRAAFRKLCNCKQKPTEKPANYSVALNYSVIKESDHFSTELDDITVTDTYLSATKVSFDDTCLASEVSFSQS

O=C(O)c1ccco1
inactive: Potency [1] | Potency [2] | Potency [3] | outcome [4] | outcome [5] | Potency [6] | Potency [7] | Potency [8] | Potency [9] | Potency [10] | Potency [11] | Potency [12] | Potency [13] | Potency [14]

CCC(C)c1cc(C(C)(C)C)c(O)c(C(C)(C)C)c1 (stereo not drawn)
inactive: Potency [1] | Potency [3] | Potency [15] | Potency [16] | outcome [4] | Potency [17] | outcome [5] | Potency [6] | Potency [7] | Potency [8] | Potency [9] | Potency [10] | Potency [11]

C#C[C@]1(O)CC[C@H]2[C@@H]3CCc4cc(OC5CCCC5)ccc4[C@H]3CC[C@@]21C
inactive: Potency [1] | Potency [3] | Potency [15] | Potency [16] | outcome [4] | Potency [17] | Potency [8] | Potency [10] | Potency [11] | max activation [18] -3.04% | Potency [13]
active: Potency [9] 29.8 µM

CC(C)=CCC/C(C)=C/CC/C(C)=C/CO
inactive: Potency [1] | Potency [3] | Potency [15] | Potency [16] | outcome [4] | Potency [17] | outcome [5] | Potency [6] | Potency [8] | Potency [10] | Potency [11]
active: Potency [12] 43.3 µM | Potency [13] 39.9 µM | Potency [14] 4.48 µM

C#Cc1cccc(Nc2ncnc3cc(OCCOC)c(OCCOC)cc23)c1
active: Potency [9] 6.68 µM | Potency [12] 7.5 µM
inactive: Potency [1] | Potency [2] | Potency [15] | Potency [16] | outcome [4] | Potency [8] | Potency [10] | max activation [18] -7.82% | Potency [19] | Potency [13]

CCCCCCCCCCCc1ccccc1
inactive: Potency [1] | Potency [2] | Potency [15] | Potency [16] | outcome [4] | Potency [17] | outcome [5] | Potency [6] | Potency [7] | Potency [8] | Potency [9] | Potency [10] | Potency [11] | Potency [12] | Potency [13] | Potency [14]

CCOC(=O)NCCOc1ccc(Oc2ccccc2)cc1
inactive: Potency [1] | Potency [16] | outcome [4] | outcome [5] | Potency [6] | Potency [8] | Potency [10]
active: Potency [2] 17.2 µM | Potency [12] 21.7 µM | Potency [13] 35.6 µM | Potency [14] 6.33 µM

CN1CCC(=C2c3ccccc3Sc3ccccc32)CC1
inactive: Potency [1] | Potency [15] | Potency [16] | outcome [4] | Potency [17] | outcome [5] | Potency [6] | Potency [8] | Potency [10] | max activation [18] -5.4%
active: Potency [2] 23.7 µM | Potency [7] 23.7 µM | Potency [19] 10 µM | Potency [13] 3.47 µM

CN(Cc1ccc(C(C)(C)C)cc1)Cc1cccc2ccccc12
active: Potency [15] 10.6 µM | Potency [13] 0.347 µM | Potency [14] 8.71 µM
inactive: Potency [1] | Potency [2] | outcome [4] | Potency [17] | outcome [5] | Potency [6] | Potency [7] | Potency [8] | Potency [9] | Potency [10] | Potency [11] | max activation [18] 1.25%

C/C=C/C(=O)CC
inactive: activation [1] 0.707% [at 19 µM] | activity change, negative = inhibition [2] -21.4% [at 18.9 µM] | activity change, negative = cytotoxicity [15] -14.3% [at 19 µM] | viability change, negative = cytotoxic [16] -21.1% [at 15.8 µM] | activity change, negative = cytotoxicity [4] -6.07% [at 15.8 µM] | activation [17] 4.38% [at 15.8 µM] | activity, negative = inhibition [5] -0.562% [at 10.5 µM] | activation [6] -0.663% [at 11.8 µM] | activity change, negative = cytotoxicity [7] -29.3% [at 19 µM] | caspase activation [8] 0.108% [at 19 µM] | activity change, negative = cytotoxicity [9] 0.0214% [at 19 µM] | caspase-3/7 activation [10] 1.13% [at 19 µM] | activity change, negative = cytotoxicity [11] -1.71% [at 19 µM] | activity change, negative = inhibition [13] 0.0645% [at 23.6 µM]
active: Potency [12] 10.5 µM

OCc1cc(C(O)CNCCCCCCOCCCCc2ccccc2)ccc1O (stereo not drawn)
inactive: Potency [1] | Potency [3] | Potency [15] | Potency [16] | outcome [4] | Potency [17] | outcome [5] | Potency [6] | Potency [8] | Potency [10] | Potency [12] | max activation [18] 0.017% | Potency [14]
active: Potency [7] 21.1 µM | Potency [9] 23.7 µM | Potency [11] 26.6 µM

C=C1[C@H]2CC[C@@H]3[C@H]2C(C)(C)CCC[C@]13C
inactive: Potency [1] | Potency [2] | Potency [16] | outcome [4] | Potency [17] | outcome [5] | Potency [6] | Potency [7] | Potency [8] | Potency [9] | Potency [10] | Potency [11] | Potency [12] | Potency [13] | Potency [14]

CC(C)C[C@H]1C(=O)N2CCC[C@H]2[C@]2(O)O[C@](NC(=O)[C@@H]3C=C4c5cccc6[nH]c(Br)c(c56)C[C@H]4N(C)C3)(C(C)C)C(=O)N12
active: Potency [11] 16.4 µM | Potency [14] 21.4 µM
inactive: Potency [1] | Potency [2] | Potency [16] | outcome [4] | Potency [17] | outcome [5] | Potency [6] | Potency [8] | Potency [10] | max activation [18] 0.513% | Potency [19] | Potency [13]

CCCCCCCCCCCCCCCCOS(=O)(=O)O
inactive: Potency [1] | Potency [2] | Potency [16] | outcome [4] | Potency [17] | Potency [7] | Potency [8] | Potency [10] | Potency [11] | Potency [12]
active: Potency [15] 18.8 µM

CC(=O)[O][Al]
inactive: Potency [1] | Potency [3] | Potency [15] | Potency [16] | outcome [4] | Potency [17] | Potency [7] | Potency [8] | Potency [9] | Potency [10] | Potency [11]
